Reference: ChEMBL document CHEMBL3988442, “University of Dundee, Small-Polar-MMV Screening Library” (2021)

target: AMP-activated protein kinase, AMPK (Homo sapiens) (UniProt P54646+O43741+P54619+Q9UGJ0+Q9Y478+Q13131+Q9UGI9); assay: AMP-dependent Kinase enzyme assay. An in vitro enzyme assay that detects ADP turnover that is directly proportional to AMPK activity. This uses naive AMPK that is activated during the assay with MK-8722; format: functional; design: scale not given: direction of the effect not stated beside the values; details: 30 µM

Row | SMILES | Percent Effect [%]
1 | Cc1cc(C)n(C2CCN(C(=O)c3cn4ccsc4n3)C2)n1 (stereo not drawn) | -11.9
2 | CN(CCc1cccc2ccccc12)Cc1nc(N)nc(N(C)C)n1 | -2.41
3 | Cc1cc(C)n(C2CN(Cc3nc4cc(Cl)ccc4n3C)C2)n1 | 3.42
4 | CC(C)C(C(=O)O)c1cccc(Cl)c1 (stereo not drawn) | -3.52
5 | O=C(O)c1cnc(OCC2CC2)c(Cl)c1 | -1.49
6 | CCN(Cc1cccc2c1OCCO2)C(=O)NC(C)(C)C | -7.11
7 | O=c1ccc(S(=O)(=O)N2CCCC2)cn1CC1CCCCO1 (stereo not drawn) | 6.91
8 | CCn1ncnc1C(C)Nc1cc(C2CC2)ncn1 (stereo not drawn) | 3.16
9 | CC1(C)O[C@@](C)([C@H]2CC3(CCN(c4ncccn4)CC3)CO2)CC[C@@H]1O | 7.88
10 | CSc1ccc(C)c(C(=O)Nc2c(C(N)=O)n[nH]c2C)c1 | 3.27
11 | CCN(CCNS(=O)(=O)N1CCOCC1)C(=O)OC(C)(C)C | 0.848
12 | N#Cc1cccc(NC(=O)N[C@H](CO)Cc2ccc(O)cc2)c1 | 6.46
13 | COCCOCC1CCN(C(=O)c2ccc3[nH]cnc3c2)C1 (stereo not drawn) | -11.9
14 | O=C(CCCN1CCCCC1)NC(C(=O)O)c1ccc(Cl)cc1 (stereo not drawn) | 6.04
15 | CSCC(C)(O)CNS(=O)(=O)c1cccc(C)c1 (stereo not drawn) | -0.713
16 | COC(=O)c1cc2n(n1)CCN(C(=O)c1csc(CN(C)C)n1)C2 | 1.89
17 | CCc1ccc2nc(-c3cnn(C)c3)cc(C(=O)N3CCCC3)c2c1 | 7.23
18 | CCc1nccn1CC1CCCN1S(=O)(=O)N1CCCOCC1 (stereo not drawn) | 15.2
